# This is part of a sample that, as a whole, favours compounds with a hit. Of some 79,000 tested, about 15% had one in any assay. A number with no mark means an inactive call. Calls of active or inactive are those of the source. Cut-off read from the data, not from the text of the source: active = growth inhibition above about 70%; inactive = the rest.
# Assay: NCI Yeast Anticancer Drug Screen. Data for the sgs1 strain (AID 173);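 note: 0% = growth of vehicle-only control cultures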
# Settings: S. cerevisiae sgs1 mutant, hits give high values
# Experimental: Growth inhibition of yeast strains with defined genetic alterations is measured as a screen for potential anti-cancer activity. Selected strains with alterations in DNA damage repair or cell cycle control were exposed to compounds and growth inhibition was measured relative to vehicle treated controls. The strain used in this assay is sgs1
SMILES,growth inhibition (at 1.2 µM) [%],growth inhibition (at 3.7 µM) [%],growth inhibition (at 11.0 µM) [%],growth inhibition (at 33.0 µM),growth inhibition (at 100.0 µM)
CCC(=O)OCCn1c2nc(=O)[nH]c(=O)c-2nc2cc(C)c(C)cc21,-15,-7,21,83% (active),94% (active)
S=C(Nc1ccc(Cl)cc1)SC1CCCCC1,0,2,51,98% (active),98% (active)
O=[N+]([O-])c1cccc2nccc(NCCCO)c12,8,38,62,79% (active),86% (active)
CNC(=O)OCc1c(COC(=O)NC)c(-c2ccc(Cl)c(Cl)c2)n2c1CCC2,-11,-20,-29,88% (active),97% (active)
O=C(Nc1ccccc1)OCCc1ccc(Cl)c(Cl)c1,-19,-9,2,22%,47%
CSC1=NNC(SC)=NN1,-5,-11,8,75% (active),98% (active)
COC1C=COC2(C)Oc3c(C)c(O)c4c(c3C2=O)/C(=N/C2CCC(O)OC2C)C=C(NC(=O)/C(C)=C\C(=O)C2CC2C(O)C(C)C(O)C(C)C(OC(C)=O)C1C)C4=O (stereo not given),0,-76,3,37%,89% (active)
CN(C)c1ccc(Sc2ccc3nc(N)nc(N)c3c2)cc1,14,21,24,17%,18%

# Reference: PubChem BioAssay (NCI)
